The structures appear in SMILES notation. The source made the active and inactive calls. The calls were made as follows: active = hit-call score of the fitted dose curve at least 0.9, where 1 is the maximum; inactive = score below 0.9.

This passage reports AC50 and outcome results from PubChem BioAssay (EPA / NIEHS).

In the assay the target is Cellular tumor antigen p53 (Homo sapiens) (UniProt P04637). Kind of assay: ATG_p53_CIS: Attagene CIS-FACTORIAL HepG2 Assay for human p53 Transcription Factor (AID 2282994). The following applies: HepG2 p53 cis-element reporter, Attagene mRNA; actives raise or lower the signal. The method, then: ATG_CIS is a cell-based, multiplexed-readout assay that uses HepG2, a human liver cell line, with measurements taken at 24 hours after chemical dosing in a 24-well plate.ATG_p53_CIS is one of 52 assay component(s) measured or calculated from the ATG_CIS assay. It is designed to make measurements of mRNA induction, a form of inducible reporter, as detected with fluorescence intensity signals by Reverse transcription polymerase chain reaction (RT-PCR) and Capillary electrophoresis technology.Data from the assay component ATG_p53_CIS was analyzed into 1 assay endpoint. This assay endpoint, ATG_p53_CIS, was analyzed with bidirectional fitting relative to DMSO as the negative control and baseline of activity. Using a type of inducible reporter, measures of mRNA for gain or loss-of-signal activity can be used to understand the reporter gene at the transcription factor-level as they relate to the gene TP53. Furthermore, this assay endpoint can be referred to as a primary readout, because this assay has produced multiple assay endpoints where this one serves a reporter gene function. To generalize the intended target to other relatable targets, this assay endpoint is annotated to the dna binding intended target family, where the subfamily is tumor suppressor.
Chain of Cellular tumor antigen p53 (Homo sapiens) (P04637 whole entry, looked up): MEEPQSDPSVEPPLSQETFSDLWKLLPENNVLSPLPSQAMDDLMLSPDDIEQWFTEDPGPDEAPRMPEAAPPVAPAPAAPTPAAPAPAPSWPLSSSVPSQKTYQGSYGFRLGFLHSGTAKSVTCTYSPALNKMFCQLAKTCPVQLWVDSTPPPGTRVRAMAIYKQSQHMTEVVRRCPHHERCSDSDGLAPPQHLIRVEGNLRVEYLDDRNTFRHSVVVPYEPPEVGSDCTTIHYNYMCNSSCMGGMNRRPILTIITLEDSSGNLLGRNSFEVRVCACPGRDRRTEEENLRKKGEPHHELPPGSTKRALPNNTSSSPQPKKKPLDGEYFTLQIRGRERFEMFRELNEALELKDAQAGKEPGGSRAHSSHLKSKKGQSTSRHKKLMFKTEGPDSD
Human liver HepG2 cells are transiently transfected with multiple reporter transcription units (MRTUs) in 6-well plates using FuGene 6 reagent (Roche; 3 ml FuGene/1 mg DNA). The MRTU constructs are regulated by a cis-regulating element (promoter). […] A major difference between the CIS and TRANS system is that in CIS activities of endogenous TFs are measured, whereas the TRANS assay evaluates changes in activities of exogenous, chimeric NR-Gal4 proteins. […] At the end of 24 hour incubation, total RNA was isolated using TriZol reagent (Invitrogen). The isolated RNA is then reverse-transcribed using oligo(dT) primer and Mo-MLV reverse transcriptase (Invitrogen) with DNAse I (Ambion) treatment for 30 min. The one-tenth of the produced cDNA was amplified by PCR using Taq DNA polymerase (Invitrogen) and two reporter sequence-specific primers. The PCR products were fluorescently labeled by primer extension with 6-arboxyfluorescein (6-FAM) 5'-labeled reporter sequence-specific primer (2 min at 95 C, 20 s at 68 C and 10 min at 72 C) and these products were digested with 5U of HpaI (New England Biolabs) for 2h at 37 C. The fragments were purified using Qiaquick PCR columns (Qiagen), analyzed on an ABI 3130xL genetic analyzer (Applied Biosystems) with peak positions identified by using a set of X-rhodamine (ROX)-labeled MapMarker1000 molecular weight standards (BioVentures). The raw capillary electrophoresis data was processed using Attagraph software (Attagene).
A word on the AC50: it is the concentration at which the activity in the assay is half-maximal. Turning to `COC(=O)[C@H]1[C@H]2C[C@@H]3c4[nH]c5cc(OC)ccc5c4CCN3C[C@H]2C[C@@H](OC(=O)c2cc(OC)c(OC)c(OC)c2)[C@@H]1OC`, the AC50 is 22.9 µM (active). Consider `CCCCC(CC)COP(=O)(OCC(CC)CCCC)OCC(CC)CCCC` (stereo not given), for which the outcome was inactive. Take `CCc1cc(C2=C(C(=O)O)N(c3ccccc3C(F)(F)F)S(=O)(=O)c3ccccc32)cc2c1OCO2`: the compound was classed as inactive. Regarding `CC(C)(O)c1ccc(CNC(=O)c2cccnc2Oc2ccc(F)cc2)cc1`, the compound was classed as inactive. As for `Cc1ccc(C(C)(C)C)c(O)c1`, the AC50 was 182 µM (active). Take `COc1ccc(C(=O)Nc2nc3ccccc3c(NCc3ccccc3)c2C#N)cc1`: the outcome was inactive. With `CN(C)C(=O)NC1(c2ccccc2)CCN(CCC[C@]2(c3ccc(Cl)c(Cl)c3)CCCN(C(=O)c3ccccc3)C2)CC1`, the outcome was inactive. Turning to `COC(=O)CCC(=O)OC`, the result was inactive. `CCCCCCC(CCCCCCCCCCC(=O)OCC(COC(C)=O)OC(C)=O)OC(C)=O` (stereo not given): the call was inactive. Consider `Cc1cc(SC2=C(O)C[C@@](CCc3ccc(N)cc3)(C(C)C)OC2=O)c(C(C)(C)C)cc1CO`, for which the compound was called inactive. Consider `COC(=O)CCCC(=O)OC`, for which the outcome was inactive. As for `O=C(O)c1[nH]n(-c2ccc(S(=O)(=O)O)cc2)c(=O)c1N=Nc1ccc(S(=O)(=O)O)cc1`, the compound was called inactive. `CC1(C)C(=O)NC(=O)N1CO`: the compound was classed as inactive. Take `O=C(O)CN(CC(=O)O)CC(=O)O`: the compound was called inactive. For the compound `CC(=O)S[C@H](C(=O)N[C@H]1Cc2ccccc2[C@H]2CCC[C@@H](C(=O)O)N2C1=O)C(C)C`, the outcome was inactive. For `CN(C)CCCN1c2ccccc2Sc2ccc(Cl)cc21`, the AC50 is 6.92 µM (active). In the case of `S=c1[nH]c2ccccc2s1`, the result was inactive.

As to `CCC(C)N(C)C(=O)c1cc2ccccc2c(-c2ccccc2Cl)n1` (stereo not given), the AC50 is 27.3 µM (active). As for `CCCCCCCC(=O)OC`, the compound was classed as inactive. On to `CC1=C(C)S(=O)(=O)CCS1(=O)=O`, for which the AC50 is 130 µM (active). For `O=C1c2c(O)cccc2Cc2cccc(O)c21`, the result was inactive. Consider `C=CCc1ccc(OC)c(OC)c1`, for which the compound was called inactive. Still for that read-out and setting: next, `CCOCCOCCO`: “inactive”. Turning to `COc1ccc(OC(F)(F)F)cc1CN[C@H]1CCCN[C@H]1c1ccccc1`, the half-maximal activity concentration (AC50) is 2.91 µM (active). In the case of `Cc1cc(Cc2ccc(N)c(C)c2)ccc1N`, the outcome was inactive. Turning to `NCCOCCOCCN`, the call was inactive. For `CCc1nc(N)nc(N)c1-c1ccc(Cl)cc1`, the AC50 was 30.3 µM (active). Regarding `OCC(CO)n1cnc(-c2ccc(F)cc2)c1-c1ccnc(Oc2ccccc2)n1`, the compound was called inactive. For the compound `Oc1ccc(O)cc1`, the call was inactive. On to `CN(C)CCCN(C)CCCN(C)C`, for which the result was inactive. `CCCC[C@H]1CN(CC2CCOCC2)C(=O)OC12CCN(C1(C)CCN(C(=O)c3c(C)ncnc3C)CC1)CC2`: the result was inactive.

Consider `C=CCCCCCCCCCCCC`, for which the compound was called inactive. On the same count and under the same terms, next, `CCCCC(CC)COC(=O)CCCCCCCC(=O)OCC(CC)CCCC` (stereo not given): “inactive”. With `CN(C)C(=O)NC1(c2ccccc2)CCN(CC[C@@]2(c3ccc(F)c(F)c3)CN(C(=O)c3ccccc3)CCO2)CC1`, the AC50 was 100 µM (active). Take `Oc1ccccc1O`: the outcome was inactive. `O=C1OC(c2ccc(O)cc2)(c2ccc(O)cc2)c2ccccc21`: the outcome was inactive. For the compound `CO[C@@H]1COCC[C@@H]1N[C@@H]1CC[C@@](C(=O)N2CCc3ncc(C(F)(F)F)cc3C2)(C(C)C)C1`, the call was inactive. As for `O=[Si]=O`, the call was inactive. Regarding `CC(C)(C)c1ccccc1`, the result was inactive. For the compound `c1ccc2occc2c1`, the outcome was inactive.
